In PubChem BioAssay AID1159580 (chemical genetic matrix, 2015):
Screen size: about 5,500 compounds; about 2,000 (36%) were called active. Another 18% or so got no clear call; they are omitted. No stated cut-off is given here; in the data, active means normalized growth mostly below about 0.91 (no sharp cut-off); inconclusive means no clear call, values can overlap the other calls; inactive means mostly above about 0.92. Some of the results follow.

Assay: chemical genetic growth profiling, strain panel (AID 1159580);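 further: tested at 20 µM; growth read once vehicle control cultures reached saturation at 30 °C; 1 = growth at the plate median or of vehicle wells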
Details: growth OD

Measured: normalized growth

CC1CC[C@@]2(OC1)O[C@H]1CC3C4CC[C@@H]5C[C@@H](O)CC[C@]5(C)C4CC[C@]3(C)[C@H]1[C@@H]2C (some centres not stated)
inactive: S. cerevisiae deletion strains, locus YJR066W, strain TOR1, stronger effect = lower value 0.937 | S. cerevisiae deletion strains, locus YJR075W, strain HOC1, stronger effect = lower value 1.03 | S. cerevisiae deletion strains, locus YKL009W, strain mrt4, stronger effect = lower value 0.988 | S. cerevisiae deletion strains, locus YKL068W, stronger effect = lower value 0.985 | S. cerevisiae deletion strains, locus YKL085W, strain MDH1 (second series), stronger effect = lower value 0.969 | S. cerevisiae deletion strains, locus YKL085W, strain MDH1, stronger effect = lower value 0.969 | S. cerevisiae deletion strains, locus YKL160W, strain elf1, stronger effect = lower value 1.02 | S. cerevisiae deletion strains, locus YKL190W, strain CNB1, stronger effect = lower value 1.03 | S. cerevisiae deletion strains, locus YKR001C, strain vps1, stronger effect = lower value 1.01 | S. cerevisiae deletion strains, locus YKR026C, strain gcn3, stronger effect = lower value 1.03 | S. cerevisiae deletion strains, locus YLL026W, stronger effect = lower value 1.02 | S. cerevisiae deletion strains, locus YLL041C, strain sdh2, stronger effect = lower value 1.02 | S. cerevisiae deletion strains, locus YLR027C, strain aat2, stronger effect = lower value 1.05 | S. cerevisiae deletion strains, locus YLR039C, strain RIC1, stronger effect = lower value 1.09 | S. cerevisiae deletion strains, locus YLR058C, strain SHM2, stronger effect = lower value 1.04 | S. cerevisiae deletion strains, locus YLR102C, strain apc9, stronger effect = lower value 1.01 | S. cerevisiae deletion strains, locus YLR113W, strain HOG1, stronger effect = lower value 0.996 | S. cerevisiae deletion strains, locus YLR221C, strain rsa3, stronger effect = lower value 1.03 | S. cerevisiae deletion strains, locus YLR258W, strain gsy2, stronger effect = lower value 1.03 | S. cerevisiae deletion strains, locus YLR262C, strain YPT6 (second series), stronger effect = lower value 0.987 | S. cerevisiae deletion strains, locus YLR268W, strain sec22, stronger effect = lower value 1.02 | S. cerevisiae deletion strains, locus YLR320W, strain mms22, stronger effect = lower value 1.04 | S. cerevisiae deletion strains, locus YLR330W, strain CHS5, stronger effect = lower value 1.02 | S. cerevisiae deletion strains, locus YLR342W, strain FKS1 (second series), stronger effect = lower value 1.03 | S. cerevisiae deletion strains, locus YLR342W, strain FKS1, stronger effect = lower value 1.03 | S. cerevisiae deletion strains, locus YLR370C, strain arc18, stronger effect = lower value 1.02 | S. cerevisiae deletion strains, locus YLR371W, strain rom2, stronger effect = lower value 1.01 | S. cerevisiae deletion strains, locus YLR384C, strain iki3, stronger effect = lower value 1.01 | S. cerevisiae deletion strains, locus YLR418C, strain cdc73, stronger effect = lower value 1.04 | S. cerevisiae deletion strains, locus YML016C, strain PPZ1, stronger effect = lower value 1.02 | S. cerevisiae deletion strains, locus YML032C, strain rad52, stronger effect = lower value 1.01 | S. cerevisiae deletion strains, locus YML120C, strain ndi1, stronger effect = lower value 1.04 | S. cerevisiae deletion strains, locus YML124C, strain tub3, stronger effect = lower value 0.998 | S. cerevisiae deletion strains, locus YMR058W, strain fet3, stronger effect = lower value 1.02 | S. cerevisiae deletion strains, locus YMR078C, strain ctf18, stronger effect = lower value 0.998 | S. cerevisiae deletion strains, locus YMR125W, strain sto1, stronger effect = lower value 1.04 | S. cerevisiae deletion strains, locus YMR129W, stronger effect = lower value 1.01 | S. cerevisiae deletion strains, locus YMR205C, strain PFK2, stronger effect = lower value 1.02 | S. cerevisiae deletion strains, locus YMR223W, strain ubp8, stronger effect = lower value 1 | S. cerevisiae deletion strains, locus YMR231W, strain pep5, stronger effect = lower value 1.02 | S. cerevisiae deletion strains, locus YMR307W, strain GAS1, stronger effect = lower value 1.21 | S. cerevisiae deletion strains, locus YNL067W, strain RPL9B, stronger effect = lower value 1.03 | S. cerevisiae deletion strains, locus YNL071W, strain lat1, stronger effect = lower value 1.04 | S. cerevisiae deletion strains, locus YNL183C, strain NPR1, stronger effect = lower value 0.941 | S. cerevisiae deletion strains, locus YNL209W, strain ssb2, stronger effect = lower value 1.01 | S. cerevisiae deletion strains, locus YNL233W, strain BNI4, stronger effect = lower value 1.07 | S. cerevisiae deletion strains, locus YNL248C, strain rpa49, stronger effect = lower value 1.02 | S. cerevisiae deletion strains, locus YNL250W, strain rad50, stronger effect = lower value 1.05 | S. cerevisiae deletion strains, locus YNL271C, strain bni1, stronger effect = lower value 1 | S. cerevisiae deletion strains, locus YNL298W, strain CLA4, stronger effect = lower value 1.05 | S. cerevisiae deletion strains, locus YNL307C, strain MCK1, stronger effect = lower value 1 | S. cerevisiae deletion strains, locus YNL322C, strain KRE1 (second series), stronger effect = lower value 1.05 | S. cerevisiae deletion strains, locus YNL322C, strain KRE1, stronger effect = lower value 1.02 | S. cerevisiae deletion strains, locus YNR049C, strain mso1, stronger effect = lower value 1.02 | S. cerevisiae deletion strains, locus YNR052C, strain pop2, stronger effect = lower value 0.995 | S. cerevisiae deletion strains, locus YOL012C, strain htz1 1.12 | S. cerevisiae deletion strains, locus YOL147C, strain pex11, stronger effect = lower value 1.03 | S. cerevisiae deletion strains, locus YOR001W, strain rrp6, stronger effect = lower value 1.05 | S. cerevisiae deletion strains, locus YOR061W, strain CKA2, stronger effect = lower value 1.02 | S. cerevisiae deletion strains, locus YOR069W, strain VPS5, stronger effect = lower value 1.02 | S. cerevisiae deletion strains, locus YOR070C, strain gyp1, stronger effect = lower value 1.01 | S. cerevisiae deletion strains, locus YOR080W, strain dia2, stronger effect = lower value 1.02 | S. cerevisiae deletion strains, locus YOR083W, strain WHI5, stronger effect = lower value 1.02 | S. cerevisiae deletion strains, locus YOR106W, strain vam3, stronger effect = lower value 1.04 | S. cerevisiae deletion strains, locus YOR136W, strain idh2, stronger effect = lower value 1.01 | S. cerevisiae deletion strains, locus YOR144C, strain elg1, stronger effect = lower value 1 | S. cerevisiae deletion strains, locus YOR184W, strain ser1, stronger effect = lower value 1 | S. cerevisiae deletion strains, locus YOR231W, strain MKK1, stronger effect = lower value 0.99 | S. cerevisiae deletion strains, locus YOR265W, strain rbl2, stronger effect = lower value 1.01 | S. cerevisiae deletion strains, locus YOR270C, strain vph1, stronger effect = lower value 1.14 | S. cerevisiae deletion strains, locus YOR290C, strain snf2, stronger effect = lower value 1.1 | S. cerevisiae deletion strains, locus YOR316C, strain cot1, stronger effect = lower value 0.992 | S. cerevisiae deletion strains, locus YPL051W, strain arl3, stronger effect = lower value 1.02 | S. cerevisiae deletion strains, locus YPL078C, strain atp4, stronger effect = lower value 1.05 | S. cerevisiae deletion strains, locus YPL106C, strain sse1, stronger effect = lower value 1.02 | S. cerevisiae deletion strains, locus YPL240C, strain hsp82, stronger effect = lower value 1.02 | S. cerevisiae deletion strains, locus YPL241C, strain CIN2, stronger effect = lower value 1.03 | S. cerevisiae deletion strains, locus YPL256C, strain CLN2, stronger effect = lower value 0.984 | S. cerevisiae deletion strains, locus YPR119W, strain clb2, stronger effect = lower value 1.01 | S. cerevisiae deletion strains, locus YPR141C, strain kar3, stronger effect = lower value 1 | S. cerevisiae deletion strains, locus YPR163C, strain tif3, stronger effect = lower value 1.01 | S. cerevisiae deletion strains, locus YPR167C, strain met16, stronger effect = lower value 1.02 | S. cerevisiae deletion strains, strain wtn01, stronger effect = lower value 1.01 | S. cerevisiae strains, strain wild type, stronger effect = lower value 1.05
active: S. cerevisiae deletion strains, locus YKR091W, strain srl3, stronger effect = lower value 1.11 [resistant] | S. cerevisiae deletion strains, locus YLL001W, strain dnm1, stronger effect = lower value 1.18 [resistant] | S. cerevisiae deletion strains, locus YLR357W, strain rsc2, stronger effect = lower value 1.45 [resistant]
